Screening results as filed in PubChem.
AmpC detergent: blocks E. coli AmpC beta-lactamase in detergent assay; 370,000 compounds, 0.041% hits; AmpC hydrolysis of nitrocefin, absorbance 480 nm, 0.01% Triton; Potency, µM (doses to about 114 µM), inactives show at the top dose activity change, negative = inhibition, most hits filed as inhibitors; P00811;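 note: potency is the fitted concentration of half-maximal effect; 0% = no-compound wells and -100% = no-enzyme wells; nearly all actives have a fitted effect of over 25% in size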
Target sequence (P00811 whole entry, looked up): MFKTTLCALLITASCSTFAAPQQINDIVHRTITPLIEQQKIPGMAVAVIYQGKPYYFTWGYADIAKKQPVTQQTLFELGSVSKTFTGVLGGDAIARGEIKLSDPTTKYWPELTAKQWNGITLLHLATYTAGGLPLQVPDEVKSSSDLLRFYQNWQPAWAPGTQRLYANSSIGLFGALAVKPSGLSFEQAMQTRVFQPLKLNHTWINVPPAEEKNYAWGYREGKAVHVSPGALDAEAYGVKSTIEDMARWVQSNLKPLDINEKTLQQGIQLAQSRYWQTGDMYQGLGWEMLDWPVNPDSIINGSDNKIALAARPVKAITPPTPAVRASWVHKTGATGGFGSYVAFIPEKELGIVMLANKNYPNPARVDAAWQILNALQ
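AmpC (5.3 nM in the dispensed reagent) in 20 mM phosphate pH 7.0 with 0.01% (detergent screen) or 0.0001% Triton X-100 was preincubated with compounds for 15 min at room temperature. Nitrocefin was then added from an 800 uM solution, and hydrolysis was followed at 480 nm.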
HCMV inh: blocks human cytomegalovirus replication; AID 1259415; 410,000 compounds, 4.5% hits; activity change, negative = inhibition, % at 57.5 µM; HFF cells, HCMV-luciferase reporter, 72 h; hits give low values; in the data active = activity change below about -60%; inconclusive = no clear call, values can overlap the other calls; inactive = above about -39%
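Cell-based, HFFs, 1000 cells/well, 16 h 37C; cpds in DMSO + HCMV-luc, MOI 1 PFU/cell; 72 h 37C; OneGlo luminescence after 5 min RT; norm. to buffer vs Salinomycin 10uM.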
AmpC inh no detg: blocks E. coli AmpC beta-lactamase in detergent-free assay. P00811. AmpC nitrocefin hydrolysis, absorbance 480 nm, 0.0001% Triton. Potency, µM (highest dose often 57.1 µM), without a hit: at the top dose activity change, negative = inhibition, hits mostly inhibitors. 330,000 compounds, 0.52% hits;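 note: potency is the fitted concentration of half-maximal effect; plate controls were no compound for no effect and no enzyme for full effect; nearly all actives have a fitted effect of over 20% in size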
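AmpC (5.3 nM in the dispensed reagent) in 20 mM phosphate pH 7.0 with 0.01% (detergent screen) or 0.0001% Triton X-100 was preincubated with compounds for 15 min at room temperature. Nitrocefin was then added from an 800 uM solution, and hydrolysis was followed at 480 nm.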
FMDV antiviral: blocks foot and mouth disease virus; FMDV antiviral cell-based qHTS; Potency, µM (titrated, usually from 57.9 µM), for inactives: at the highest dose activity change, negative = inhibition, most hits filed as inhibitors; 410,000 compounds, 1.2% hits; AID 1159524; calls by dose curve; tested in HEK293T cells; note: read-out not given here; potency is the fitted concentration of half-maximal effect; nearly all actives have a fitted effect of over 45% in size
HCV inhibitor: inhibitors of hepatitis C virus infection | Huh7.5.1 HCVcc-Cre infection, luciferase reporter, 44 h | Potency, µM (titrated, usually from 41.8 µM), inactives show at the top dose activity change, negative = inhibition, actives largely listed as inhibitors | 340,000 compounds, 3.4% hits; note: potency is the fitted concentration of half-maximal effect
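After 44 h co-culture of compound, cells and HCVcc-Cre (~0.5 moi), substrate is added for 15 min at room temperature and luciferase measured over 15 sec. Cells were seeded at 1,000/well and pre-cultured 4 h.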
Active calls of the source: *; ? = inconclusive; nt = no result shown. In the library only some 7.3% were active in any assay of this set; here they are far more common. Unless noted, calls come from the whole dose curve; as a rule, active = well fitted curve in the direction sought with a large enough effect; inconclusive = small, poorly fitted or top-dose-only effect, or another doubt; inactive = no such curve, though single readings can be large; an effect the other way counts as inactive or inconclusive. Unless noted, % is set by controls: 0 for no effect and ±100 for the full control effect.

SMILES | AmpC detergent | HCMV inh | AmpC inh no detg | FMDV antiviral | HCV inhibitor
CCC1CCCCN1CCCNC(=O)c1cc2c(=O)n(CC)c3ccccc3c2s1 (centres undefined) | -3% | 21 | nt | -13% | nt
COc1ccc(-n2nnc(-c3nsc(NC(=O)c4cccc(C)c4)n3)c2C)cc1OC | 2% | -100* | nt | ? | nt
O=C(NCC1COc2ccccc2O1)c1ccc(F)c(S(=O)(=O)N2CCOCC2)c1 (centres undefined) | -5% | -13 | -13% | -7% | -2%
CC(=O)c1ccc2c(c1)Cc1cc(C(C)=O)ccc1-2 | -8% | 126 | -21% | 32% | -4%
COc1ccc(OCc2nc3ccc(S(=O)(=O)Nc4ccccc4Cl)cc3[nH]2)cc1 | -1% | -6 | -39% | -13% | -25%
CCCCc1c(-c2ccccc2)ncn1CCc1ccccc1OC | nt | -75* | nt | 25µM* | nt
O=C(Nc1nc(-c2ccccc2)cs1)Nc1ccc(F)cc1F | -2% | -75* | 20µM* | -8% | ?
COc1cc(OC)c2nc(C)c3c(c2c1)N(c1ccc(O)cc1)CC3 | -9% | -103* | 0% | ? | ?
COC(=O)Nc1ccc(S(=O)(=O)N2CCCc3cccc(O)c32)cc1 | -7% | -24 | -38% | -28% | 11µM*
Cc1cc(C(=O)N/N=C/c2ccc(C)o2)c2ccccc2n1 | -2% | -63* | -14% | -6% | -5%
Cc1noc(/C=C/c2ccco2)c1S(=O)(=O)N1CCC(C(=O)Nc2ccc(F)c(Cl)c2)CC1 | 0% | -84* | nt | ? | nt
Cc1ccc(C(=O)NCC(=O)Nc2ccc(S(=O)(=O)Nc3cc(C)nc(C)n3)cc2)cc1 | nt | 28 | -15% | 21% | -2%
COc1ccc(-c2coc3cc4oc(=O)c5ccccc5c4cc23)cc1F | 5% | -85* | -19% | -16% | ?
CCOc1ccc2oc(-c3ccccc3)c(C(=O)O)c2c1 | -5% | -9 | -20% | 2% | 11%
COC(=O)c1nn(-c2ccc3c(c2)CCN3C(C)=O)cc1O | -12% | ? | -12% | 8.9µM* | -6%
Cc1csc(NC(=O)C2CCN(S(=O)(=O)c3ccccc3F)CC2)n1 | 2% | -60* | -22% | -29% | ?
CCCn1c(N)c(C(=O)CSc2nnc(Cc3ccccc3)o2)c(=O)n(C)c1=O | ? | -32 | -2% | ? | 10µM*
COc1cc(OC)c(N(C)S(=O)(=O)c2cccc(C(=O)NC3=NCCS3)c2)cc1Cl | 1% | 32 | -3% | -3% | ?
O=C(CSc1nc(-c2ccco2)nc2cc(=O)[nH]n12)Nc1ccc(F)cc1 | 0% | -19 | nt | -23% | nt
CNS(=O)(=O)c1ccc(C(=O)NCC(=O)NCCC(c2ccccc2)c2ccccc2)cc1 | ? | 39 | -15% | -15% | 12%
CN(C)S(=O)(=O)c1ccc(NC(=O)N2CCN(c3cccc(C(F)(F)F)c3)CC2)cc1 | 2% | -79* | 0% | 28µM* | 11µM*
CCCn1c(SCc2nc(-c3ccc(OC)cc3OC)no2)nnc1-c1ccc(Cl)cc1 | 2% | 0 | nt | -5% | nt
CCOC(=O)N1CCC(NC(=O)c2ccc3c(c2)ncn3C2CCCC2)CC1 | -8% | -68* | 23% | 8% | -1%
COc1cccc(OC)c1C(=O)NC(C)C12CC3CC(CC(C3)C1)C2 (centres undefined) | 0% | 3 | 27% | -3% | 9%
CC1=CCC2C(=O)N(c3ccccc3OC(=O)c3ccccc3F)C(=O)C2C1 (centres undefined) | -1% | 45 | 10µM* | 14% | 16%
SMILES | AmpC detergent | HCMV inh | AmpC inh no detg | FMDV antiviral | HCV inhibitor
Cn1c(C(=O)N2CCCC(C(=O)NCCCSC3CCCCC3)C2)cc2sccc21 (centres undefined) | 0% | -61* | 193% | ? | ?
COc1ccc(CN2CCOc3ccc(C(O)c4cccnc4)cc3C2)cc1O (centres undefined) | nt | nt | nt | -19% | nt
C/C=C/c1ccc(OCCOCCNCc2ccccc2)c(OC)c1 | -7% | -1 | 55% | -17% | -2%
Cn1ncc([N+](=O)[O-])c1C(=O)NC1CCCCC1 | 3% | 6 | -2% | -12% | -4%
Cc1ccccc1S(=O)(=O)N(C)C[C@H]1OCc2cnnn2CCCC(=O)N([C@H](C)CO)C[C@@H]1C | nt | -1 | nt | nt | nt
CCN(CC)C(=O)c1sc2c(c1C)c(=O)n(Cc1ccccc1)c(=O)n2Cc1c(C)cc(C)cc1C | 8% | -21 | nt | 0% | nt
